Data from PubChem BioAssay AID1159580 (chemical genetic matrix, 2015).
Values joined by “and” are separate entries in the source; they are usually repeats but may differ in a detail not shown here. Equal entries are not always repeated. The whole screen tested about 5,500 compounds, of which about 2,000 (36%) were called active. Not shown: some 18% with an inconclusive outcome. No stated cut-off is given here; in the data, active means normalized growth mostly below about 0.91 (no sharp cut-off); inconclusive means no clear call, values can overlap the other calls; inactive means mostly above about 0.92. This is one part of the list.

Assay: chemical genetic growth profiling, strain panel (AID 1159580);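 further: tested at 20 µM; growth read once vehicle control cultures reached saturation at 30 °C; 1 = growth at the plate median or of vehicle wells; lower values mean less growth of the strain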
Conditions: S. cerevisiae deletion strains, growth OD

Measured: normalized growth

CCN(CC)CCOc1ccc2c(c1)C(=O)c1cc(OCCN(CC)CC)ccc1-2
inactive: locus YAL013W, strain DEP1, hits give low values 1 | locus YAL021C, strain ccr4, hits give low values 0.962 | locus YAL026C, strain drs2, hits give low values 0.984 | locus YAL030W, strain snc1, hits give low values 1 | locus YBL061C, strain skt5, hits give low values 0.993 | locus YBR009C, strain hhf1, hits give low values 0.993 | locus YBR021W, strain FUR4, hits give low values 1.06 | locus YBR023C, strain chs3, hits give low values 0.98 | locus YBR171W, strain sec66, hits give low values 0.979 | locus YBR229C, strain ROT2, hits give low values 1 | locus YBR231C, strain swc5, hits give low values 0.974 | locus YBR279W, strain paf1, hits give low values 0.981 | locus YCL011C, strain gbp2, hits give low values 0.977 | locus YCL016C, strain dcc1, hits give low values 0.973 | locus YCL029C, strain bik1, hits give low values 0.975 | locus YCL061C, strain MRC1, hits give low values 0.981 | locus YCL069W, strain vba3, hits give low values 0.996 | locus YCR088W, strain abp1, hits give low values 0.984 | locus YDL005C, strain med2, hits give low values 0.966 | locus YDL035C, strain GPR1, hits give low values 0.991 | locus YDL040C, strain nat1, hits give low values 0.986 | locus YDL074C, strain BRE1, hits give low values 0.998 | locus YDL101C, strain DUN1, hits give low values 0.987 | locus YDL134C, strain PPH21, hits give low values 0.994 | locus YDL185W, strain tfp1, hits give low values 0.947 | locus YDL192W, strain arf1, hits give low values 0.984 | locus YDR001C, strain nth1, hits give low values 0.979 | locus YDR069C, strain doa4, hits give low values 0.96 | locus YDR101C, strain arx1, hits give low values 0.991 | locus YDR137W, strain rgp1, hits give low values 0.998 | locus YDR150W, strain NUM1, hits give low values 0.973 | locus YDR159W, strain sac3, hits give low values 1 | locus YDR162C, strain NBP2, hits give low values 1.02 | locus YDR195W, strain ref2 0.96 | locus YDR297W, strain sur2, hits give low values 0.997 | locus YDR318W, strain mcm21, hits give low values 0.98 | locus YDR334W, strain swr1, hits give low values 0.975 | locus YDR335W, strain msn5, hits give low values 0.989 | locus YDR388W, hits give low values 0.983 | locus YDR392W, strain spt3, hits give low values 0.807 | locus YDR502C, strain sam2, hits give low values 0.99 | locus YEL003W, strain gim4, hits give low values 0.99 | locus YEL037C, strain rad23, hits give low values 0.994 | locus YEL061C, strain CIN8 (second series), hits give low values 0.986 | locus YEL061C, strain CIN8, hits give low values 0.997 | locus YER015W, strain faa2, hits give low values 0.991 | locus YER016W, strain bim1, hits give low values 0.957 | locus YER110C, hits give low values 0.962 | locus YER111C, strain swi4, hits give low values 0.971 | locus YER155C, strain BEM2 (second series), hits give low values 0.937 | locus YER155C, strain BEM2, hits give low values 1 | locus YER167W, strain BCK2, hits give low values 0.982 | locus YFR010W, strain ubp6, hits give low values 0.992 | locus YGL078C, strain dbp3, hits give low values 0.98 | locus YGL086W, strain mad1, hits give low values 0.993 | locus YGL167C, strain pmr1, hits give low values 0.982 | locus YGL173C, strain kem1, hits give low values 0.978 | locus YGL227W, strain vid30, hits give low values 0.978 | locus YGL240W, strain doc1, hits give low values 0.983 | locus YGL248W, strain PDE1, hits give low values 1 | locus YGL253W, strain hxk2, hits give low values 0.983 | locus YGR078C, strain PAC10, hits give low values 0.996 | locus YGR135W, strain pre9, hits give low values 1.02 | locus YGR229C, strain SMI1, hits give low values 1.04 | locus YGR252W, strain gcn5, hits give low values 0.99 | locus YHR013C, strain ard1, hits give low values 0.933 | locus YHR027C, strain rpn1, hits give low values 0.979 | locus YHR030C, strain SLT2, hits give low values 0.977 and 0.988 | locus YHR079C, strain IRE1 (second series), hits give low values 0.989 | locus YHR079C, strain IRE1, hits give low values 0.977 | locus YHR094C, strain hxt1, hits give low values 0.972 | locus YHR129C, strain ARP1, hits give low values 0.998 | locus YHR142W, strain chs7, hits give low values 0.99 | locus YHR200W, strain rpn10, hits give low values 0.98 | locus YIL066C, strain RNR3, hits give low values 0.99 | locus YIL073C, strain SPO22, hits give low values 0.948 | locus YIL125W, strain kgd1, hits give low values 0.981 | locus YIR030C, strain dcg1, hits give low values 0.991 | locus YJL092W, strain hpr5, hits give low values 0.987 | locus YJL095W, strain BCK1 (second series), hits give low values 0.983 | locus YJL095W, strain BCK1, hits give low values 1 and 0.986 | locus YJL115W, strain asf1, hits give low values 0.98 | locus YJL129C, strain trk1, hits give low values 0.974 | locus YJL134W, strain LCB3, hits give low values 0.989 | locus YJL154C, strain vps35, hits give low values 0.979 | locus YJL164C, strain tpk1, hits give low values 0.993 | locus YJL166W, strain qcr8, hits give low values 0.984 | locus YJL168C, strain set2, hits give low values 0.983 | locus YJL187C, strain SWE1 (second series), hits give low values 0.983 | locus YJL187C, strain SWE1, hits give low values 0.981 | locus YJR043C, strain POL32, hits give low values 1.01 | locus YJR066W, strain TOR1, hits give low values 0.965
